Compound activity from PubChem BioAssay.
Rows were chosen to be rich in hits. Some 1.4% of all compounds tested hit in one or more screens of this group.
MOR-DOR ag: agonists of OPRM1-OPRD1 heterodimerization, primary screen, cell-based, luminescence; Mu-type opioid receptor (Homo sapiens) + Delta-type opioid receptor (Homo sapiens), …; 340,000 compounds, 0.3% hits; activation, % at 9.3 µM; cells; in the data active = activation above about 18%;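 also: 0% = vehicle-treated cells and 100% = reference agonist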
beta cell repl: inducers of MIN6 beta-cell proliferation, primary screen, ATP luminescence, uHTS | 330,000 compounds, 0.29% hits | proliferation, % at 10 µM | MIN6 cells proliferation, ATPlite luminescence, 48 h; cells starved in 0.2% serum; 100% = growth in 10% serum;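 active = compounds whose signal lies at least 3.5 SD above the mean of all wells on their plate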;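 also: 0% = DMSO-treated cells in low-serum medium and 100% = 10% serum control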
HTR5A ag ctr: HTR5A agonists in luminescence cell assay, primary screen, counter-screen for OPRM1-OPRD1 heterodimer agonist project, full-deck HTS; 5-hydroxytryptamine receptor 5A (Homo sapiens), P47898; 340,000 compounds, 0.61% hits; activation, % at 9.3 µM; AID 504692, 2011; cell-based; in the data active = activation mostly above about 9.5%, no sharp cut-off; inactive = mostly below about 7.6%;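 also: 0% = cells with vehicle only and 100% = reference agonist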
Target sequence (P47898 whole entry, looked up): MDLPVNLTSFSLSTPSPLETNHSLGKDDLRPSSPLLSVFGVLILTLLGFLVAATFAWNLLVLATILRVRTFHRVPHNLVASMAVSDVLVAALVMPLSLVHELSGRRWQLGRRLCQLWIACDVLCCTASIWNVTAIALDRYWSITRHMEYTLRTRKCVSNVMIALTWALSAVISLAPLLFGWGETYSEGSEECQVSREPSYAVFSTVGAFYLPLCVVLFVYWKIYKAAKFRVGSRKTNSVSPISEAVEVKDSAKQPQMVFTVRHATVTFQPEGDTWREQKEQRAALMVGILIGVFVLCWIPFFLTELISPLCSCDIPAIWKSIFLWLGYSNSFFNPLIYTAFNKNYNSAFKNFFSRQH
MOR-DOR inv ag: inverse agonists of MOR-DOR heterodimerization, primary screen, cell-based, luminescence; Mu-type opioid receptor (Homo sapiens) + Delta-type opioid receptor (Homo sapiens), …; cell-based MOR-DOR heterodimer luminescence, inverse agonism; inhibition, % at 9.3 µM; 340,000 compounds, 0.21% hits; in the data active = inhibition above about 22%, passing the limit was not always enough;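 also: 0% = cells with DMSO and 100% = wells without cells with DMSO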
pCIP destab: p/CIP-EGFP fusion destabilizers, primary screen, fluorescence, F442A cells; AID 1984, 2009; decrease of EGFP signal, % at 10 µM; Q05BA5; 16 h; 290,000 compounds, 0.01% hits;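 active = EGFP signal decrease of at least 30% at 10 µM or well 3 SD below plate mean, unless failing retest; inactive = the rest, including hits failing retest or dose response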
HTR5A inv ctr: HTR5A inverse agonists in luminescence cell assay, primary screen, counter-screen for OPRM1-OPRD1 heterodimer inverse agonist project, full-deck HTS. 5-hydroxytryptamine receptor 5A (Homo sapiens), P47898. HTR5A cell line, inverse agonism. inhibition, % at 9.3 µM. 340,000 compounds, 0.083% hits; in the data active = inhibition mostly above about 23%, no sharp cut-off; inactive = mostly below about 18%;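 also: 0% = cells with DMSO and 100% = no-cell wells with DMSO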
* = called active by the depositor.

For O=C(c1ccccc1F)N1C(=O)c2cccc3cccc1c23 the results were MOR-DOR ag 2, beta cell repl -4, HTR5A ag ctr 12*, MOR-DOR inv ag -13, pCIP destab 0 and HTR5A inv ctr -38.
Screening CN(CCO)c1cc(N(C)CCO)c([N+](=O)[O-])cc1[N+](=O)[O-] returned MOR-DOR ag 0, beta cell repl 2, HTR5A ag ctr 12*, MOR-DOR inv ag -1, pCIP destab 24 and HTR5A inv ctr -4.
For C[C@]12c3[nH]c4cc(-c5ccco5)ccc4c3CCN1C(=O)[C@@H](CC(=O)NCc1ccco1)C[C@@H]2C(=O)N1CCOCC1 the results were MOR-DOR ag -2, HTR5A ag ctr 0, MOR-DOR inv ag 11 and HTR5A inv ctr 1.
`CCOC(=O)[C@H]1[C@H]2COc3ccc(C)cc3[C@@H]2N2C(=O)c3ccccc3NC(=O)[C@@]12C` gave MOR-DOR ag -2, beta cell repl 0, HTR5A ag ctr 9, MOR-DOR inv ag 12 and HTR5A inv ctr 2.
`O=C(CCNC(=O)C1CCN(S(=O)(=O)c2ccc(F)cc2)CC1)Nc1nccs1` gave MOR-DOR ag -2, beta cell repl 0, HTR5A ag ctr 10*, MOR-DOR inv ag 9, pCIP destab -11 and HTR5A inv ctr -15.
COc1ccc(C(CCNC(C)c2ccccc2)C(C)C)cc1 (stereo unspecified) was read as beta cell repl -6 and pCIP destab 1.
For COc1ccccc1NC(=O)COC(=O)c1cc(C)nc2ccccc12 the results were MOR-DOR ag -2, beta cell repl 2, HTR5A ag ctr 0, MOR-DOR inv ag 8 and HTR5A inv ctr 0.
Screening CCCC(=O)C1=C(O)C(C(=O)OC)C(C)(C)CC1=Nc1cccc2ccccc12 (stereo unspecified) returned MOR-DOR ag 4, beta cell repl -7, HTR5A ag ctr 10*, MOR-DOR inv ag -26, pCIP destab -3 and HTR5A inv ctr -27.
Screening CN(c1ccccc1)S(=O)(=O)c1cccc(C(=O)OCC(=O)Nc2ccc(C(N)=O)cc2)c1 returned MOR-DOR ag -2, beta cell repl -3, HTR5A ag ctr -1, MOR-DOR inv ag 9 and HTR5A inv ctr 3.
For CCn1c(SCC(=O)Nc2ccc(F)cc2)nnc1C1CC1 the results were MOR-DOR ag 0, beta cell repl -4, HTR5A ag ctr 5, MOR-DOR inv ag -3, pCIP destab -13 and HTR5A inv ctr -15.
O=C(Nc1ccccc1C(=O)O)c1ccc(Br)o1 was read as MOR-DOR ag -1, beta cell repl -1, HTR5A ag ctr 9, MOR-DOR inv ag 4, pCIP destab -13 and HTR5A inv ctr 11.
`CC(C)(C)OC(=O)C[C@H]1C/C=C\C[C@H](CC(=O)N(CCO)Cc2ccccc2)C(=O)N[C@H](C(C)(C)C)COC1=O` gave MOR-DOR ag -1, beta cell repl 0, HTR5A ag ctr -2, MOR-DOR inv ag 8 and HTR5A inv ctr -14.
CCOC(=O)c1sc(N(Cc2ccccc2)C(=O)COC(=O)c2ccc(O)cc2)nc1C was read as MOR-DOR ag 14, beta cell repl -5, HTR5A ag ctr 11*, MOR-DOR inv ag -74, pCIP destab -10 and HTR5A inv ctr -40.
CC1CCCC(C)N1NC(=O)Cc1ccccc1 (stereo unspecified) was read as MOR-DOR ag 0, beta cell repl -1, HTR5A ag ctr 9.7*, MOR-DOR inv ag -4, pCIP destab 6 and HTR5A inv ctr -26.
For CCN(C(=O)Cn1nc(C)c([N+](=O)[O-])c1C)C1CCS(=O)(=O)C1 (stereo unspecified) the results were MOR-DOR ag -1, beta cell repl 0, HTR5A ag ctr 3, MOR-DOR inv ag 5 and HTR5A inv ctr -7.
Screening CN(CC(=O)NCc1ccco1)CC(=O)Nc1ccc(F)c(F)c1F returned MOR-DOR ag -2, beta cell repl -3, HTR5A ag ctr 11*, MOR-DOR inv ag 13 and HTR5A inv ctr -43.
Screening O=C(Nc1ccc(Cl)cc1)/C(=C/c1cccc(O)c1)c1nc2ccccc2s1 returned MOR-DOR ag 6, beta cell repl -7, HTR5A ag ctr 11*, MOR-DOR inv ag -34, pCIP destab -2 and HTR5A inv ctr -41.
`Cc1cc(N2O[C@]34C=C[C@]25C[C@@H](O)CC[C@]5(C)C3CC[C@]2(C)[C@@H]([C@H](C)/C=C/[C@H](C)C(C)C)CC[C@H]24)no1` (stereo partly specified) gave MOR-DOR ag -2, HTR5A ag ctr 2, MOR-DOR inv ag 8 and HTR5A inv ctr -8.
`COc1cc(C(=O)NCCCc2ccccc2)cc(OC)c1OC` gave MOR-DOR ag -3, beta cell repl -2, HTR5A ag ctr -2, MOR-DOR inv ag 17, pCIP destab 1 and HTR5A inv ctr 9.
Screening CCCC(=O)OCCNc1cc(Sc2nccn2C)c2nonc2c1[N+](=O)[O-] returned MOR-DOR ag -7, HTR5A ag ctr -8, MOR-DOR inv ag 40*, pCIP destab -18 and HTR5A inv ctr -18.
Screening CCOC(=O)C(=CNc1ccc(Cl)cn1)C(=O)OCC returned MOR-DOR ag 0, beta cell repl 0, HTR5A ag ctr 6, MOR-DOR inv ag 2, pCIP destab -8 and HTR5A inv ctr 20.
`O=C(Cc1ccc(NC(=O)C2CCCN(C(=O)C3CC3)C2)cc1)Nc1ccc(C(=O)N2CCOCC2)cc1` (stereo unspecified) gave MOR-DOR ag -1, HTR5A ag ctr -3, MOR-DOR inv ag 7 and HTR5A inv ctr 9.
Screening CCc1ccccc1NS(=O)(=O)c1ccc(OC)c2ncccc12 returned MOR-DOR ag 4, beta cell repl 0, HTR5A ag ctr 9.2*, MOR-DOR inv ag -21, pCIP destab -17 and HTR5A inv ctr -35.
For Cc1ccc(C(=O)CCC(=O)OCC(=O)Nc2ccccc2SCC#N)cc1 the results were MOR-DOR ag -1, beta cell repl 0, HTR5A ag ctr 5, MOR-DOR inv ag 5 and HTR5A inv ctr -13.
`Cn1c(N)c(C(=O)COC(=O)C2(c3ccc(F)cc3)CCCC2)c(=O)n(C)c1=O` gave MOR-DOR ag 1, beta cell repl 1, HTR5A ag ctr 8.4*, MOR-DOR inv ag -8, pCIP destab -12 and HTR5A inv ctr 18.
For O=C1NC(CCO)C(=O)NC1CCO (stereo unspecified) the results were MOR-DOR ag -2, HTR5A ag ctr 3, MOR-DOR inv ag 11 and HTR5A inv ctr -12.
